Assay results published in PubChem BioAssay AID1259336 (Sattelle Laboratory, UCL Respiratory, Division of Medicine, …, 2017).
The source made the active and inactive calls. Rule as the data show it: active = log2 fold change growth below about -1.8; inactive = the rest.

experiment: anthelmintic activity against nematode growth – whole organism, log2 fold change (AID 1259336);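 also: growth scored by imaging after five days at 20 °C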; details: C. elegans growth, anthelmintic screen; hits give low values

log2 fold change growth, active:
O=C(Nc1ccc(F)c(-c2nc3ncc(-c4ccccc4)cc3[nH]2)c1)N1CCCC1 -5.81

log2 fold change growth, inactive:
CC(=O)NC[C@H]1CN(c2ccc(-c3ccc(CO)cc3)c(F)c2)C(=O)O1 0.592
COc1cc(C2=NCCN2)ccc1-c1cn(-c2cccc(C3=NCCN3)c2)nn1 -0.121
COc1cccc(OCC(=O)c2ccc(Br)cc2)c1 -0.945
CC1(O)CC(c2nc(-c3ccc4ccc(-c5ccccc5)nc4c3)c3c(N)nccn23)C1 (stereo not drawn) -0.23
Cc1ccc(C(=O)Nc2ccc(S(=O)(=O)O)c3cc(S(=O)(=O)O)cc(S(=O)(=O)O)c23)cc1NC(=O)c1cccc(NC(=O)Nc2cccc(C(=O)Nc3cc(C(=O)Nc4ccc(S(=O)(=O)O)c5cc(S(=O)(=O)O)cc(S(=O)(=O)O)c45)ccc3C)c2)c1 0.211
Cc1nc(-c2ccccn2)nc(NCCc2ccc(S(C)(=O)=O)cc2)c1Cl -0.702
Cc1cnc(CCNC(=O)c2cc(-c3ccc(Cl)cc3)cs2)[nH]1 -0.147
COc1ccc(-c2cnc3cnc(-c4cccc(OC(C)C)c4)cn23)cc1 -0.137
COc1ccc(C2(C(=O)Nc3ccc(Br)cc3)CCCC2)cc1 -0.749
O=C(c1ccc(F)cc1)N(CCNc1ccccc1)c1ccccc1 0.348
C[C@H](Oc1ccccc1)C(=O)Nc1nc(-c2ccccn2)cs1 -0.519
c1ccc(-c2cc(N3CCCCC3)c3ccccc3n2)nc1 -1.36
Cc1cc(Cl)c(S(=O)(=O)N2CCCC2)cc1OCC(=O)NC1CCCCC1 -0.00734
Cc1ccc2c(c1C)NC(=O)[C@]21NN=C(c2ccccc2)S1 -0.355
CCOC(=O)c1c(NC(=O)c2c(F)c(F)c(F)c(F)c2F)sc(C(N)=O)c1C 0.119
NC(N)=Nc1ccc(-c2ccc(-c3ccc(N=C(N)N)c(Cl)c3)o2)cc1Cl -0.555
N#Cc1ccc(-c2ccc(OCC(N)=O)cc2)cc1 -0.349
Cc1cc(C)cc(COc2ccc3c(C)c(CCC(=O)O)c(=O)oc3c2C)c1 -0.0961
CC[C@H](C)NC(=O)c1ccc(NC(=O)C2(c3ccccc3)CCCC2)cc1 0.546
Cc1cc(Cl)ccc1NC(=O)CCc1ccc(S(=O)(=O)NCC(C)C)cc1 -0.221
CCN(CC)CCCCCCNc1cc(OC)cc2c(C)ccnc12 -0.053
NS(=O)(=O)c1cncc(-c2ccc3nccc(-c4cn[nH]c4)c3n2)c1 -0.501
